We go through 31 compounds from PubChem BioAssay (NCATS).

Results filed as inconclusive are left out. The source made the active and inactive calls. Calls come from the whole dose curve; as a rule, active = well fitted curve in the direction sought with a large enough effect in the signal ratio, with a control signal flat (not every such curve was filed as active); inconclusive = small, poorly fitted or top-dose-only effect, or a change in a side signal; inactive = no such curve, though single readings can be large or run the other way; the % refers to the signal ratio.

A short description of the test: qHTS Assay for Identification of Small Molecule Inducers of Hypoxia Response (AID 2120). Note: 0% is about no effect. The note with it: hypoxia response reporter cells, beta-lactamase ratio readout; series mostly up to 104 µM; activation: at the top concentration. The gist of the method: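 Read-out: CCF4 FRET emission ratio 460nm/530nm (excitation 405nm), converted to %Activity, with AC50 fitted across a compound titration. ME-180 cells carried an HRE-driven beta-lactamase reporter; compound exposure 17 h, 37 degrees C.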
For `Cc1cc(C)cc(N)c1`, the “activation” value is -0.302% (inactive).

On to `Cc1ccc(C)cc1`, for which the “activation” value was 1.78% (inactive).

As to `c1ccc2c(c1)ccc1ncccc12`, the “activation” value is 0.564% (inactive).

For `O=C(O)CCSSCCC(=O)O`, the “activation” value is 0.279% (inactive).

As to `CC(CCl)OC(C)CCl` (stereo unspecified), the “activation” value is 0.284% (inactive).

As to `CCCC(Cl)CCCC(Cl)CCC(Cl)CCC(Cl)CCC(Cl)CCCC(Cl)CCC` (stereo unspecified), the “activation” value was 3.02% (inactive).

As for `CC(=O)Nc1ccc(N)cc1`, the “activation” value is 0.273% (inactive).

Consider `Nc1cc(S(=O)(=O)O)ccc1O`, for which the “activation” value is -0.403% (inactive).

Regarding `Nc1cccc(S(=O)(=O)O)c1`, the “activation” value was -0.916% (inactive).

Take `Cc1ccc2oc(=O)ccc2c1`: the “activation” value is 1.5% (inactive).

Consider `NC(=O)c1cccc([N+](=O)[O-])c1`, for which the “activation” value is 1.89% (inactive).

With `Nc1ccc(Cl)cc1[N+](=O)[O-]`, the “activation” value is -0.555% (inactive).

With `Nc1cccc([N+](=O)[O-])c1`, the “activation” value is 0.297% (inactive).

Regarding `Oc1c(Cl)ccc(Cl)c1Cl`, the “activation” value was 0.604% (inactive).

Take `C[C@@H]1CC2(OC3C[C@@]4(C)C5=CC[C@H]6C(C)(C)C(O[C@@H]7OC[C@@H](O)[C@H](O)[C@H]7O)CC[C@@]67C[C@@]57CC[C@]4(C)C31)OC(O)C1(C)OC21` (stereo partly specified): the “activation” value was 1.49% (inactive).

For the compound `Cc1ccc(N(C)C)cc1`, the “activation” value is 1.79% (inactive).

For `C1COC1`, the “activation” value was 0.906% (inactive).

Regarding `O=C1CCCCC1`, the “activation” value is 0.307% (inactive).

For `Cc1cccc([N+](=O)[O-])c1C(=O)O`, the “activation” value was 3.02% (inactive).

With `BrC(Br)C(Br)Br`, the “activation” value is 0.993% (inactive).

`c1ccsc1`: the “activation” value was 0.858% (inactive).

As for `ClCCl`, the “activation” value is -0.564% (inactive).

As for `Nc1ccc(F)cc1F`, the “activation” value is 1.71% (inactive).

In the case of `CCC(C)(C)C(=O)O`, the “activation” value is 2.46% (inactive).

In the case of `CC(N)CN` (stereo unspecified), the “activation” value was -0.0046% (inactive).

Turning to `COc1ccc(OC)cc1`, the “activation” value is 0.205% (inactive).

Turning to `C1CCC2OC2C1` (stereo unspecified), the “activation” value is 0.464% (inactive).

As to `Cc1ccc2cccnc2c1`, the “activation” value was 0.464% (inactive).

As for `CCOc1cc(OCC)c(C(C)=O)cc1OCC`, the “activation” value was 1.21% (inactive).

In the case of `CCN(Cc1ccccc1)c1ccccc1`, the “activation” value is -0.269% (inactive).

In the case of `O=C1NC(=O)c2cc([N+](=O)[O-])ccc21`, the “activation” value was 0.766% (inactive).
